AMPAR-TARP mod: GluA2-stargazin AMPA receptor complex modulation. HEK293 GluA2+stargazin, membrane potential dye (FDSS), glutamate EC50; hits were called plate by plate, in both directions. calls only at 30 µM. hit rate 3.5% among 40,000;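 active = any of four per-well response measures lying three or more SD from its plate-wide compound average, in either direction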
GIRK2 act: Activates human GIRK2-containing potassium channels; P48051; HEK293 GIRK2/NPY4 cells, thallium flux fluorescence; activation (% efficacy), % for hits at 37.5 µM; 34,000 tested, under 10 active;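 active = primary screen hit, no activity in plain HEK293 cells, and in GIRK2-only cells above 5% efficacy rising with concentration; inactive = the rest, including fluorescent compounds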;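 also: efficacy is normalized control-subtracted fluorescence 15 s after thallium addition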
Target sequence (P48051 whole entry, looked up): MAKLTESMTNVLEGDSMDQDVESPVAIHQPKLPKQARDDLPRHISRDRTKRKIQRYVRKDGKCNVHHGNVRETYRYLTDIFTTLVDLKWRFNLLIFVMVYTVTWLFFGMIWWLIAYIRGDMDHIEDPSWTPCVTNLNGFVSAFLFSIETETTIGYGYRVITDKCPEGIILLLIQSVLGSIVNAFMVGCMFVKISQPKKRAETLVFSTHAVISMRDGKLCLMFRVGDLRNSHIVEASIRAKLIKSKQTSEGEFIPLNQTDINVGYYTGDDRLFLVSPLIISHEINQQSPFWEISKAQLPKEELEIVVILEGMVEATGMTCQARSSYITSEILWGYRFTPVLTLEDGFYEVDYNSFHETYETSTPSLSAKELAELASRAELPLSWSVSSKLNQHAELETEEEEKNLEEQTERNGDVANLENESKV
Numbers without * were called inactive; i = inactive; · = no result given; + = active, no number. This is one part of a sample in which hits are shown more often than they occur.

SMILES	AMPAR-TARP mod	GIRK2 act
Cc1c(C)n2c3c(=O)n(CC(N)=O)c(=O)n(C)c3nc2n1-c1ccccc1	i	·
O=C(c1ccccc1F)N1CCC(Cn2cccn2)CC1	i	i
COc1ccc(-n2nnc3c(N4CCN(C(=O)c5ccccc5SC)CC4)ncnc32)cc1	+	·
COc1ccc(S(=O)(=O)N2CCCCC2CC(=O)NCCCc2ccccc2)cc1 (stereo not given)	i	·
COCc1c(C(=O)NC2CCCC2)nnn1-c1ccc(C)cc1	+	i
Cc1ccc(-c2ccc(=O)n(CCCC(=O)N3c4ccccc4CC3C)n2)cc1 (stereo not given)	+	i
CCCN1CCCc2cc(CCNC(=O)C(=O)Nc3ccccc3C)ccc21	i	·
COc1cc2cc(CNc3ccccc3)c(=O)n(CC(=O)Nc3ccc4c(c3)OCO4)c2cc1OC	+	·
Cc1n[nH]c(C)c1S(=O)(=O)N1CCN(c2ccc3nnc(C4CC4)n3n2)CC1	+	i
COC(=O)c1ccc(CSc2ccc(NC(=O)c3cccs3)nn2)o1	i	i
COc1cc(/C=C/c2ccc3cccc(O)c3n2)ccc1O	+	·
CC(Oc1ccccc1)C(=O)NCC(O)(c1ccccc1)C1CC1 (stereo not given)	i	·
CC(C)N1CCc2c(sc(NC(=O)Cc3ccccc3)c2-c2nc3ccccc3s2)C1	i	·
COc1cc(/C=C2\SC(=S)N(c3ccc(O)cc3)C2=O)cc(OC)c1OC	i	·
COCCn1c(-c2ccc([N+](=O)[O-])cc2)nc2sc3ccccc3c(=O)c2c1=O	+	i
O=C(Nc1ccc(F)cc1)N1CCC2(CC1)NC(=O)N(Cc1ccc(Cl)cc1)C2=O	·	i
COCCn1nc(-c2ccc(Cl)cc2)ccc1=O	i	i
O=C(O)C1=NN(C2CCS(=O)(=O)C2)C(=O)CC1 (stereo not given)	i	i
CCc1ccc(S(=O)(=O)Nc2ccc(N3CCCC3=O)c(OC)c2)s1	i	i
COc1cccc(NC(=O)c2sccc2S(=O)(=O)N2CCN(c3ccc(Cl)cc3)CC2)c1	·	i
O=S(=O)(NCCOc1ccc(-c2ccc(F)cc2)nn1)c1cc(F)ccc1F	i	i
COc1ccc(N(Cc2cccc(Cl)c2)S(=O)(=O)c2ccc3nncn3c2)cc1	i	i
COc1cc(Cl)c(C)cc1NC(=O)Cn1nc2c(cc1=O)CCCC2	i	i
COC(=O)c1ccc2c(=O)n(Cc3ccc(C(=O)NCCCN4CCOCC4)cc3)c(=S)[nH]c2c1	+	i
COc1cccc(OCC(=O)NCC(C)(O)c2ccc(-c3ccccc3)cc2)c1 (stereo not given)	+	i
SMILES	AMPAR-TARP mod	GIRK2 act
O=C(c1ccc(F)cc1)N(CCCn1ccnc1)c1nc2c(Cl)cccc2s1	i	i
COc1cn(CC(=O)Nc2ccc3c(c2)OCO3)c(CN2CCCCC2)cc1=O	i	i
COc1ccc(-c2ccc(C#N)c(SCc3ccc(C#N)cc3)n2)cc1	i	i
COc1cccc(S(=O)(=O)NCC(O)(c2ccccc2)C2CC2)c1 (stereo not given)	i	i
Cc1nn(C2CCS(=O)(=O)C2)c2nc(-c3ccco3)cc(C(=O)NCc3c(F)cccc3F)c12 (stereo not given)	i	i
COCCNC(=O)c1ccc2c(=O)n(Cc3ccccc3Cl)c(=S)[nH]c2c1	i	i
CC(C)Cn1c(-c2ccc([N+](=O)[O-])cc2)nc2c(c(=O)c3ccccc3n2C)c1=O	+	·
Cc1cccc(N(C)S(=O)(=O)c2cc(N(C)S(=O)(=O)c3ccccc3)c(C)cc2C)c1	i	·
CNC(=O)C1Cc2ccccc2N1C(=O)Nc1cccs1 (stereo not given)	i	i
O=C(/C=C/c1cccs1)NCC1CCN(Cc2ccsc2)CC1	+	i
CCc1cccc2sc(N3CCN(C(=O)CS(=O)(=O)Cc4ccccc4)CC3)nc12	i	i
COc1ccc(-c2ccc(N3CCC(C(=O)N4CCN(C)CC4)CC3)nn2)cc1	i	i
O=C(NCc1ccccc1)C(=O)NCC1CCN(Cc2ccco2)CC1	i	i
Cn1c(=O)c2cc(C(=O)N3CCCC3)sc2n(C)c1=O	+	i
CSCCC(C)(O)CNC(=O)COc1ccc(C(C)(C)C)cc1 (stereo not given)	i	i
COc1ccc(NC(=O)c2ccno2)c2ccccc12	i	i
COc1cccc(N2C(=O)c3cccc4c(N5CCCCCC5)ccc(c34)C2=O)c1	i	·
CCOC(=O)COc1ccc2c(=O)c(-c3ccccc3)c(C)oc2c1	i	·
COC(=O)c1ccc(NC(=O)CSc2ccc(NC(=O)C(C)C)nn2)cc1	i	i
Cc1cccc(C(=O)Nc2ccc([N+](=O)[O-])cn2)c1	i	·
O=C1/C(=C/c2cccc(F)c2)Oc2c1ccc1c2CN(C2CC2)CO1	i	i
CC(=O)Nc1cccc(NC(=O)Nc2cn(C)c3ccccc23)c1	i	·
O=S(=O)(NCC(O)c1ccc(C(F)(F)F)cc1)c1ccc2c(c1)CCCC2 (stereo not given)	i	i
Cc1ccc(NC(=O)c2cc(-c3cccs3)nc3c2c(C)nn3C2CCS(=O)(=O)C2)cc1 (stereo not given)	+	i
CC(C)N1CCc2c(sc(NC(=O)c3ccc(Cl)s3)c2-c2nc3ccccc3s2)C1	+	·
SMILES	AMPAR-TARP mod	GIRK2 act
Cc1nc(NC(=O)c2ccc(N3C(=O)CCC3=O)cc2)sc1C	i	i
CN1C(=O)Cc2cc(NC(=O)c3ccno3)ccc21	+	i
O=S(=O)(NCC(O)(c1ccco1)C1CC1)c1cccc(C(F)(F)F)c1 (stereo not given)	+	i
COCCN1CCC(CNC(=O)C(=O)Nc2cc(Cl)ccc2OC)CC1	i	i
COc1cc(OC)c(NC(=O)Cn2nc3c(cc2=O)CCCC3)cc1Cl	+	i
Cc1nn(C2CCS(=O)(=O)C2)c2nc(-c3ccco3)cc(C(=O)NCCc3ccc(F)cc3)c12 (stereo not given)	+	i
COc1ccccc1CNC(=O)C1CCN(c2ccc(-c3ccc(F)cc3)nn2)CC1	i	i
CCOc1cccc2cc(C(=O)NCc3ccncc3)c(=O)oc12	+	i
Cc1cccc2sc(N(CCN3CCOCC3)C(=O)c3ccc([N+](=O)[O-])s3)nc12	i	i
Cc1cc(-c2nnc(NC(=O)c3ccc(SC(C)C)cc3)o2)nn1C	i	i
Cc1ccc(S(=O)(=O)NCC2CCN(C)CC2)c(C)c1	i	i
COc1ccc(OC)c(S(=O)(=O)Nc2ccc3c(c2)N(S(=O)(=O)c2ccccc2)CCC3)c1	+	·
O=S(=O)(c1ccccc1)c1nc(-c2ccccc2Cl)oc1N1CCCC1	+	i
Cc1cc(-c2nnc(NC(=O)/C=C/c3ccccc3)o2)nn1C	i	i
CC(C)CS(=O)(=O)NCC1(c2cccs2)CCOCC1	i	i
NC(=S)c1cc2ccc(O)cc2oc1=O	i	·
CCCC(=O)Nc1ccc(S(=O)(=O)N2CCN(c3ccc4nncn4n3)CC2)cc1	+	i
COCCn1c(=S)[nH]c2cc(C(=O)N3CCN(c4ccccc4)CC3)ccc2c1=O	i	i
Cc1nnc2ccc(N3CCN(C(=O)NCc4ccccc4)CC3)nn12	i	i
CC1(C)C(=O)NCCN1C(=O)c1ccco1	+	i
